ALDH1A1 block – inhibitors of human aldehyde dehydrogenase 1A1; P00352; Purified ALDH1A1, NADH fluorescence, propionaldehyde substrate; Potency, µM (doses to about 75.3 µM), hits mostly inhibitors; 7.3% of 220,000 active; AID 1030
Target sequence (P00352 whole entry, looked up): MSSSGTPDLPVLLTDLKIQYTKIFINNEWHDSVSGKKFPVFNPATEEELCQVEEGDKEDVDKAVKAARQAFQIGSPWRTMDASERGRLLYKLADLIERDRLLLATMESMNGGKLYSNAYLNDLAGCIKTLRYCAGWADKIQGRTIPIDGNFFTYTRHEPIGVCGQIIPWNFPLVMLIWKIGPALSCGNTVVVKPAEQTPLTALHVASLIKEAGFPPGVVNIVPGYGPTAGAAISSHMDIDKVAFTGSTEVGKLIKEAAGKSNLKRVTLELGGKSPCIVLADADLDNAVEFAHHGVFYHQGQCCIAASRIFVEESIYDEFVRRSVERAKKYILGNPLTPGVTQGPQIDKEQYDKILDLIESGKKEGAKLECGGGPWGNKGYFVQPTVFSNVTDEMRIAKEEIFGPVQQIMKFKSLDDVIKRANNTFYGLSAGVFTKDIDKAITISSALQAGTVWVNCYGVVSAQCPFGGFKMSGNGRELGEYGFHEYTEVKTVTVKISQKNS
PNC inhibitor – blocks assembly of the perinucleolar compartment; PC3M PTB-GFP, PNC prevalence imaging, 16 h; stronger effect = lower value; activity change (PNC), negative = inhibition, % at 10 µM; 3.1% of 140,000 active; AID 2417;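 active = readout at or below -70, meaning at least 70% loss of cells showing the perinucleolar compartment, a nuclear body marking cancer cells; inconclusive = readout between -30 and a set limit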
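PC3M cells stably expressing PTB-GFP, 750–1000 cells/well, treated 16 h at 37 °C with compound (23 nl of library stock), in duplicate. After paraformaldehyde fixation and Hoechst stain, imaged at 20x; PNC prevalence scored by image analysis.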
HPGD inh – HPGD (human) dehydrogenase inhibition; purified HPGD, NADH fluorescence kinetic, PGE2 substrate; 4.3% of 150,000 active; Potency, µM, actives largely listed as inhibitors; P15428; AID 894
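NADH formation kinetics: reaction with 30 uM PGE2 and 1 mM NAD+ (final), 20 nM enzyme, Tris-HCl pH 8 with Tween 20, after 15 min compound preincubation at room temperature. Fluorescence change, last versus first of five reads.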
Of the large screens only hits and unclear results are named; the others gave an inactive call. In the library only some 11% were active in any assay of this set; here they are far more common. Unless noted, calls come from the whole dose curve; as a rule, active = well fitted inhibition curve with a large enough effect (not every such curve was filed as active); inconclusive = small, poorly fitted or top-dose-only effect, or another doubt; inactive = no such curve, though single readings can be large or run the other way.

CCN1CCN(C(=S)NCCc2ccccc2)CC1	none
CCc1ccc(S(=O)(=O)c2ccc(-n3nc(C)cc3N)cc2)cc1	none (no result: PNC inhibitor, HPGD inh)
CC(=O)N1CCc2cc(S(=O)(=O)NCCCN3CCN(Cc4ccccc4)CC3)ccc21	none
O=C(NC1CCCCCC1)C(=S)N1CCCC1	none (no result: PNC inhibitor, HPGD inh)
Cc1ccc(-c2nc(N3CCOCC3)sc2C(=O)N2CCCCC2)cc1	ALDH1A1 block 7.9µM
Cc1ccccc1Nc1cccc2nonc12	PNC inhibitor -99.4
Cc1nnc(SC/C=C/c2ccccc2)n(N)c1=O	none (no result: PNC inhibitor, HPGD inh)
CC(=O)N(C)C1=C(O)c2ccccc2C(=O)C1=O	ALDH1A1 block inconclusive
Cc1ccccc1C(=O)NNC(=O)CSc1nnc(-c2ccncc2)n1-c1ccccc1	none
CCOC(=O)NC(=O)COC(=O)c1ccc(O)cc1	none (no result: PNC inhibitor, HPGD inh)
Cc1ccccc1Oc1nnc(-c2cccs2)c2ccccc12	none (no result: HPGD inh)
O=C(Nc1ccc(Cl)cc1)N[C@@H]1c2c(ccc3ccccc23)OC[C@@H]1CO	PNC inhibitor -106.0
O=C(CSc1ccccc1)NCCCc1ccccc1	none (no result: PNC inhibitor, HPGD inh)
O=c1oc2ccccc2c2oc3cc(O)c(O)cc3c12	HPGD inh inconclusive (no result: PNC inhibitor)
O=C(NC(=S)Nc1ccc(C(=O)N2CCOCC2)cc1)c1ccc([N+](=O)[O-])cc1	ALDH1A1 block 10µM, PNC inhibitor inconclusive, HPGD inh 0.71µM
Cc1cccc2sc(NC(=O)C3CCCN(S(=O)(=O)c4cccc5nonc45)C3)nc12 (stereo unspecified)	PNC inhibitor -100
Cn1c(=O)c(CCc2ccccc2)nc2cncnc21	ALDH1A1 block inconclusive (no result: PNC inhibitor)
Cc1ccccc1S(=O)(=O)Cc1ccc(C(=O)NCc2ccc(F)cc2)o1	none (no result: PNC inhibitor, HPGD inh)
COc1cc(O)c2c(=O)cc(-c3ccccc3)oc2c1	none (no result: PNC inhibitor)
Cc1nc(N)sc1-c1csc(Nc2ccccn2)n1	ALDH1A1 block inconclusive
Cc1ccc(-n2ncc3c(NNC(=O)c4ccco4)ncnc32)c(C)c1	none (no result: PNC inhibitor, HPGD inh)
O=C(COC(=O)CCCN1C(=O)c2ccccc2C1=O)Nc1cc(Cl)cc(Cl)c1	none
CCN(CC)S(=O)(=O)c1ccc(S(=O)(=O)Nc2cc3c(cc2C(C)=O)OCO3)cc1	ALDH1A1 block 3.2µM (no result: HPGD inh)
O=C(CN(Cc1ccccc1)S(=O)(=O)c1ccc(Br)cc1)NCc1ccco1	ALDH1A1 block 13µM
O=C(CSc1oc(-c2ccco2)nc1S(=O)(=O)c1ccc(F)cc1)NCC1CCCO1 (stereo unspecified)	PNC inhibitor -118.9
CCCCCCCN1N=C(C)C(C(=O)c2ccccc2)C1=O (stereo unspecified)	PNC inhibitor -85
CC(C)(O)C#Cc1ccc(C(=O)N2CCN(c3ccccc3)CC2)cc1	PNC inhibitor inconclusive
CC1=NOC(=O)/C1=C\c1ccc2c(c1)OCO2	ALDH1A1 block 13µM (no result: PNC inhibitor, HPGD inh)
CCOc1ccc(CNC(=S)N/N=C\c2ccc([N+](=O)[O-])cc2)cc1	ALDH1A1 block 3.2µM, PNC inhibitor -92
O=C(COC(=O)c1cnc(Cl)c(Cl)c1)NCCC1=CCCCC1	ALDH1A1 block 12.6µM (no result: PNC inhibitor, HPGD inh)
C[C@@H]1C=CCC(=O)OC[C@H](C)C(=O)OC[C@H]2O[C@H]1C=C[C@@H]2O	none (no result: PNC inhibitor, HPGD inh)
Cc1ccc(/C=C(/C#N)C(=O)NC(=O)Oc2ccccc2)cc1	PNC inhibitor -101
CCCCSc1nc2[nH]ncc2c(=O)[nH]1	PNC inhibitor inconclusive
N=C(N)SCCc1ccc(OCc2ccc([N+](=O)[O-])cc2)cc1	ALDH1A1 block inconclusive (no result: PNC inhibitor)
COc1cccc(NC(=O)CN2CCSc3ccccc32)c1	ALDH1A1 block 18.9µM (no result: PNC inhibitor, HPGD inh)
CCNc1ncc2nc(-c3cccs3)c(=O)n(CCc3ccccc3)c2n1	none (no result: PNC inhibitor, HPGD inh)
Cc1cc(=O)n2nc(N3CCCC(C(=O)N4CCN(c5ccccc5)CC4)C3)sc2n1 (stereo unspecified)	PNC inhibitor -117
COc1ccc(/C=C/C(=O)c2ccc(NC3=NCCCS3)cc2)cc1OC	none (no result: PNC inhibitor, HPGD inh)
CCC1CCCCN1C(=O)COc1ccccc1NC(C)=O (stereo unspecified)	ALDH1A1 block 3.5µM (no result: PNC inhibitor, HPGD inh)
O=C(/C=C/c1ccc(Br)cc1)c1ccc(NC(=O)c2ccco2)cc1	none
CC(C)N1CCN(Cc2ccc(C#CCCO)cc2)CC1CCO (stereo unspecified)	none (no result: PNC inhibitor, HPGD inh)
O=C(NCC1CCCO1)c1ccc2nc(N3CCCCC3)sc2c1 (stereo unspecified)	ALDH1A1 block inconclusive, HPGD inh inconclusive
Cc1c(NC(=S)NC(=O)C2CCCCC2)c(=O)n(-c2ccccc2)n1C	none
Brc1ccccc1-c1nnc(CSc2nncn2-c2ccccc2)o1	PNC inhibitor inconclusive
COCCn1c(SCC(=O)N2CCCc3ccccc32)nc2c(c1=O)SC(C)C2 (stereo unspecified)	ALDH1A1 block 20µM, PNC inhibitor -108.4
Cc1cc([N+](=O)[O-])nn1CCCC(=O)Nc1sc2c(c1C(N)=O)CCCC2	HPGD inh 4.47µM
O=C(COC(=O)/C=C/c1ccco1)Nc1cccc([N+](=O)[O-])c1	ALDH1A1 block 25.1µM
COc1cc(C(=O)NCc2ccccc2)ccc1OC(F)F	none (no result: HPGD inh)
CC1(C)CC(CC(=O)Nc2nccs2)(c2ccccc2)CCO1 (stereo unspecified)	none
Cc1ccsc1C(=O)NNC(=O)C1CC=CCC1C(=O)O (stereo unspecified)	PNC inhibitor inconclusive
CC(CCc1ccccc1)NC(=O)CN1C(=O)NC2(CCCCC2)C1=O (stereo unspecified)	none (no result: PNC inhibitor, HPGD inh)
COc1ccccc1NC(CC(=O)c1ccccc1)C(=O)OCC(=O)c1ccc(C)cc1 (stereo unspecified)	ALDH1A1 block 10µM
O=C(C1=NNCC1c1ccccc1)C1CO1 (stereo unspecified)	ALDH1A1 block inconclusive, PNC inhibitor inconclusive
CCOc1cc(/C=C(\C#N)C(=O)NCC2CCCO2)ccc1O (stereo unspecified)	ALDH1A1 block 28µM, PNC inhibitor inconclusive, HPGD inh inconclusive
CCC(=O)c1ccc(OCCSc2ncccn2)cc1	HPGD inh 31.6µM
CCOC(=O)c1c(NC(=O)c2cccs2)sc2c1CCN(C(=O)OCC)C2	ALDH1A1 block inconclusive, HPGD inh inconclusive
C=CCOC(=O)C(C(C)=O)C(NC(=O)OC)c1cccc(C)c1 (stereo unspecified)	none (no result: PNC inhibitor, HPGD inh)
COc1ccc(-n2c(=S)[nH]c3cc(C(=O)NCCCN4CCCC4=O)ccc3c2=O)c(OC)c1	ALDH1A1 block 14µM
CCCCS(=O)CC(COC)OC(=O)c1ccccc1 (stereo unspecified)	none (no result: PNC inhibitor, HPGD inh)
CC(=O)CSc1nnc2c3ccccc3nc(C(C)(C)C)n12	ALDH1A1 block 3.5µM (no result: PNC inhibitor, HPGD inh)
CC(C)=O	none (no result: PNC inhibitor)
CCOC(=O)N1CCC2(CC1)C(C#N)=C(N)Oc1n[nH]c(CSc3ccc(C)cc3)c12	none
Nc1ccc(CC2SC(=O)NC2=O)cc1 (stereo unspecified)	none
COc1ccc(OC)c(NC(=O)C2CCN(C(=O)c3cccs3)CC2)c1	none (no result: PNC inhibitor, HPGD inh)
